Structures are written as SMILES. Among all 350,000 compounds or so, about 2,100 (0.6%) were called active. About 1% were inconclusive and are not listed. Shown is part of a subset that was picked to be rich in actives. A number with no mark means an inactive call.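 The calls were made as follows: active = activity change of -60% or lower, but not beyond a set lower limit; inconclusive = change between -60% and -40%, or beyond the set limit; inactive = change above -40%.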
% is scaled to controls: 0 for no effect and ±100 for the full control effect.

Sequence of Relaxin receptor 1 (Homo sapiens) (Q9HBX9 whole entry, looked up): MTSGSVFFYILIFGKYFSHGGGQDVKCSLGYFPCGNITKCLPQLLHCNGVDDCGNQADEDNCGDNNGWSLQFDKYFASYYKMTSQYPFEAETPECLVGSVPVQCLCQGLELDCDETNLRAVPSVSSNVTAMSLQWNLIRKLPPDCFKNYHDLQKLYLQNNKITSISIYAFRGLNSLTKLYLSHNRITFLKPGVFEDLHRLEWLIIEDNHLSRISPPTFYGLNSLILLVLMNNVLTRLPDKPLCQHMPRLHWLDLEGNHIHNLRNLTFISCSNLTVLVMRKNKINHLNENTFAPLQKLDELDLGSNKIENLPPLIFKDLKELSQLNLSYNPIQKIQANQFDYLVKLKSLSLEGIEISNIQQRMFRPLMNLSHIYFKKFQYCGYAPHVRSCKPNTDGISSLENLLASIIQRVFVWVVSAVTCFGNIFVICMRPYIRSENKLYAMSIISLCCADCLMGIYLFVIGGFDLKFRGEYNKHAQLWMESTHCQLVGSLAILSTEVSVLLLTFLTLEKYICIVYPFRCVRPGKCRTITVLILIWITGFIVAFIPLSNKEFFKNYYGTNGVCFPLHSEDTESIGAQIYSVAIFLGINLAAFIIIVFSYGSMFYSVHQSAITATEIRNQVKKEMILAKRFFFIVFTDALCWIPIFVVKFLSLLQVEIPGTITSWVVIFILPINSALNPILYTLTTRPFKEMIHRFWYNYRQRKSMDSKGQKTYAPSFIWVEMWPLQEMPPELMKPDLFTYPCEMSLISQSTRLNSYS

The assay addresses Relaxin receptor 1 (Homo sapiens) (UniProt Q9HBX9). Nature of the assay: qHTS Assay for Antagonists of the Relaxin Receptor RXFP1. Particulars: HEK293-RXFP1, relaxin-stimulated cAMP HTRF, 30 min; at 57.5 µM; hits give low values. From the text:
The relaxin hormone is involved in the variety of biological functions in normal tissues and diseases. The role of relaxin is well-established in female reproduction and parturition, mammary gland and endometrial development, maintenance of myometrial quiescence during pregnancy. Relaxin signaling through its G protein-coupled receptor (GPCR) RXFP1 results in ECM remodeling through regulation of collagen deposition, cell invasiveness, proliferation and overall tissue homeostasis. […] Recombinant human relaxin (rhRlx) is currently being tested in clinical trials as a protective agent in congestive heart failure, in treating severe preeclampsia, and as an anti-fibrotic agent in various organs. […] Upon relaxin binding RXFP1 activation leads to the activation of adenylate cyclase (AC) via G?s. cAMP will activate PKA, which phosphorylates many signaling proteins. Thus, detection of cAMP increase is an easy and reliable indication of relaxin receptor activation. To screen for antagonists of the relaxin receptor, a HEK293T cell line stably transfected with RXFP1 was used. RXFP1 activation by relaxin in presence of various concentrations of tested compounds was assayed by changes in cAMP levels as detected with a time-resolved fluorescence energy transfer (TR-FRET) cAMP detection kit.
For the primary screening, we used HTRF(R) (Homogenous Time-Resolved Fluorescence) cAMP HiRange assay (Cisbio Bioassays, 62AM6PEJ). Presence of cAMP in the cell lysate disrupts binding between the Cryptate-labeled anti-cAMP and d2-labeled cAMP pair, leading to a decrease in TR-FRET signal. The libraries were screened at two doses (57microM and 11microM), followed by a confirmation of the hits at 7-point serial dilution in the range of final concentrations [57microM - 78nM]. Data were normalized to the controls for basal activity (buffer only) and 100% activity (5 nM porcine relaxin). The EC50 values were determined from concentration-response data modeled with the standard Hill equation. NCGC Assay Protocol Summary: HiHEK (Hawaiian HEK293 LGR7 stably transfected with human RXFP1) were grown in the following media: DMEM+10%FBS+Pen/Strep + Geneticin (1mg/ml). For the assay, the cells were seeded in DMEM+Pen/Strep (with no serum & selective antibiotics) at 2,100 cells/ 3microl/well with MultiDrop Combi dispenser (Thermo Scientific, Logan, UT) onto white tissue culture treated solid bottom1536-well plates (Greiner #789173-F) and allowed to attach/recover overnight at 37 degrees C, 5% CO2. Next, 23nl/well of compound solutions in DMSO were transferred into wells with a pintool (Kalypsis, San Diego, CA). […] EC80 (relaxin at 50pM final concentration) was dispensed to the rest of the plate except columns 1&2 which were used as a negative control (EC0, buffer only), 1microl/well also. The cells were stimulated by relaxin in the presence of compounds for 30 minutes at 37 degrees C, 5% CO2. The detection reagents were prepared individually by dilution in Lysis buffer (supplied with the assay kit) just prior to dispensing. 1microl/well of cAMP-d2 and 1microl/well anti-cAMP-Eu3+-Cryptate antibodies were added simultaneously with BioRAPTR FRDtrade mark Workstation (Beckman Coulter). The plates were incubated at ambient temperature for 30 minutes and, then, FRET signal was read on Envision plate reader (PerkinElmer, Waltham, MA), at wavelengths 340nm (excitation), 615nm & 665nm (emission of donor and acceptor channels respectively).
Background: In qHTS, concentration-response curves come from the screen itself.
In the case of `O=C1NC(=O)N(c2ccccc2)C(=O)/C1=C/c1ccc([N+](=O)[O-])s1`, the activity change, negative = inhibition is -11.7%.
As for `O=c1c2ccccc2nc(CBr)n1-c1ccc(Cl)cc1`, the activity change, negative = inhibition is 8.62%.
Turning to `CCCOC(=O)c1cncn1C(C)c1ccccc1` (stereo not given), the activity change, negative = inhibition was 12.5%.
In the case of `COc1ccc(C2C=C(C)Oc3c2c(=O)oc2ccccc32)cc1OC` (stereo not given), the activity change, negative = inhibition is -2.25%.
Next, `CC1=C(C(=O)O)N2C(=O)[C@@H](N)[C@H]2SC1`: 7.08%; `COc1cccc(N2C(=O)NC(=O)/C(=C\c3cn(C)c4ccccc34)C2=O)c1`: 1.09%.
In the case of `O=C1NC(=O)N(Cc2ccco2)C(=O)/C1=C\c1ccc(-c2ccc(F)cc2)o1` it was -116% (active).
As for `Cc1cc(/C=C2/C(=O)NC(=O)N(Cc3ccco3)C2=O)c(C)n1-c1ccc(C(=O)O)cc1`, the activity change, negative = inhibition is 7.49%.
As to `c1cc2c(c(NC3=NCCCS3)c1)CCCC2`, the activity change, negative = inhibition was 4.47%.
For the compound `C[C@H]1CN([C@@H](C)CO)C(=O)CCCn2nncc2CO[C@H]1CN(C)C(=O)Oc1cccc2ccccc12`, the activity change, negative = inhibition is 3.41%.
For the compound `O=C1NC(=O)C(Cc2ccccc2)C(=O)N1`, the activity change, negative = inhibition is 13.2%.
`O=S(=O)(O)C(F)(F)C(F)(F)C(F)(F)C(F)(F)F`: the activity change, negative = inhibition was 19.3%.
In the case of `O=C1NC(=O)N(Cc2ccco2)C(=O)/C1=C\c1cccn1CCOc1ccccc1` it was 2.7%; in that of `CCCCCCCCCCCCn1ccc(=N)cc1`, -73.7% (active).
Consider `Cc1cccc(N2C(=O)NC(=O)/C(=C\c3cnn(-c4ccccc4)c3)C2=O)c1`, for which the activity change, negative = inhibition is -97.1% (active).
Regarding `O=C1NC(=O)C(CCOc2ccccc2)(CCc2ccccc2)C(=O)N1`, the activity change, negative = inhibition is 1.73%.
Next, `CCC1(CC(C)c2ccccc2)C(=O)NC(=O)NC1=O` (stereo not given): -60.5% (active).
Turning to `Cc1ncoc1C(=O)NCC1=C(c2cccc3ccccc23)C[C@@H]2CC[C@H]1N2Cc1ccco1`, the activity change, negative = inhibition is -0.31%.
On to `C[C@H]1CN([C@@H](C)CO)C(=O)CCCn2nncc2CO[C@H]1CN(C)C(=O)Oc1ccccc1`, for which the activity change, negative = inhibition was -9.78%.
With `CO[C@]12CC[C@@]3(C[C@@H]1[C@](C)(O)C(C)(C)C)[C@@H]1Cc4ccc(O)c5c4[C@@]3(CCN1CC1CC1)[C@H]2O5`, the activity change, negative = inhibition is -34%.
For the compound `CC(=CCOc1ccc2ccc(=O)oc2c1)C1=CC(=O)C(C)(C)O1`, the activity change, negative = inhibition is 1.36%.
For the compound `CC(c1ccccc1)(c1ccccc1)c1ccncc1`, the activity change, negative = inhibition was -80.6% (active).
For the compound `CCCCC1C(=O)NC(=O)N(C2CCCCC2)C1=O` (stereo not given), the activity change, negative = inhibition is -10.8%.
Take `CC1N=C(N)OC1c1ccccc1` (stereo not given): the activity change, negative = inhibition is 7.33%.
With `COC(=O)C1=C(c2ccc(OCc3ccccc3)cc2)C[C@@H]2CC[C@H]1N2C(=O)NCc1ccc(Cl)cc1`, the activity change, negative = inhibition was -0.858%.

Source of the values: PubChem BioAssay AID1259400 (National Center for Advancing Translational Sciences (NCATS), 2018).
